FLuc inh: inhibitors of firefly (Photinus pyralis) luciferase; purified P. pyralis luciferase, luminescence, biochemical; hit rate 2.5% among 76,000; P08659; Potency, µM (series often up to 115 µM), most hits filed as inhibitors; further: nearly all actives have a fitted effect of over 65% in size
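Purified 10nM P. pyralis luciferase with 10uM D-luciferin and 10uM ATP in 50mM Tris acetate pH 7.5, 10mM Mg acetate, 0.01% Tween-20, 0.05% BSA. qHTS titration; luminescence read by CCD imager.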
NPR1 antag: antagonists of human natriuretic peptide receptor Npr1; P16066; HEK293 hNpr1 GloSensor cGMP, ANP-stimulated luminescence; Potency, µM (highest dose often 46.3 µM), for inactives: top-dose activity change, negative = inhibition, hits mostly inhibitors; hit rate 1.6% among 76,000; AID 1347048; calls by dose curve; further: nearly all actives have a fitted effect of over 60% in size
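Compound pre-incubated 30 min at room temperature on GloSensor-loaded HEK293 cells stably carrying hNpr1 and the pGS-40F cGMP biosensor. Stimulation uses hNppA at 0.1 nM final; luminescence is taken at baseline and 20 min post-agonist.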
3T3 cytotox: kills NIH 3T3 cells | NIH 3T3 viability, CellTiter-Glo ATP luminescence, 48-72 h | Potency, µM (highest dose often 96.7 µM), inactives show top-dose activity change, negative = cytotoxicity, usual class: inhibitors | hit rate 4.3% among 94,000 | AID 1345082; further: nearly all actives have a fitted effect of over 55% in size
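First NIH 3T3 cells are plated at 400 cells/well; next compound is pinned in; then plates incubate 48 or 72 hr at 37 °C; finally CellTiter-Glo is added and luminescence read after 10 min.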
SNCA viab count: counter-screen for SNCA expression inhibitors: cell viability | HEK-293-SNCA-luc viability, GF-AFC fluorescence, 24 h | hit rate 0.12% among 150,000 | AID 1671193 | Potency, µM (titrated, usually from 57.1 µM), inactives show at the highest dose activity change, negative = cytotoxicity, most hits filed as cytotoxic;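 further: 0% = DMSO-treated cells and -100% = medium-only wells without cells; nearly all actives have a fitted effect of over 30% in size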
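Cytotoxicity counterscreen: after 24 h compound treatment of genome-edited SNCA-luciferase HEK-293 cells, live-cell protease substrate GF-AFC read by fluorescence after 30 min; activity scaled between DMSO (0%) and medium-only (-100%), curves Hill-fitted.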
SNCA expr inh: SNCA gene expression inhibition; Potency, µM (titrated, usually from 57.2 µM), for the others: at the highest dose activity change, negative = inhibition, actives largely listed as inhibitors; HEK-293 SNCA-luciferase knock-in, luminescence, 24 h; AID 1671194; hit rate 0.17% among 140,000;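 further: plate controls were DMSO cells for no effect and cell-free wells for full effect; nearly all actives have a fitted effect of over 45% in size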
HEK cytotox: HEK 293 cell cytotoxicity; HEK 293 viability, ATP luminescence (CellTiter-Glo), 48-72 h; Potency, µM (top dose mostly 115 µM), for the others: top-dose activity change, negative = cytotoxicity, most hits filed as inhibitors; hit rate 6.6% among 94,000; AID 1345083; further: nearly all actives have a fitted effect of over 60% in size
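ATP-coupled CellTiter-Glo luminescence served as viability read-out, recorded 10 min after reagent addition at room temperature. HEK 293 cells, 250 cells/well, had been incubated with pintool-transferred compound for 48 or 72 hr at 37 degree Celsius.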
The depositor's hits bear a star; i = inactive; u = inconclusive; x = no result given; [ ] = another dose, or the depositor's remark. Rows were chosen to be rich in hits. Some 7.2% of all compounds tested hit in one or more screens of this group. Unless noted, the call rests on the fitted dose curve; in most records, active means well fitted curve in the direction sought with a large enough effect; inconclusive means small, poorly fitted or top-dose-only effect, or another doubt; inactive means no such curve, though single readings can be large; an effect the other way counts as inactive or inconclusive. Unless noted, on the % scale 0 is the no-effect control and ±100 the full control effect; potency means the concentration at half of the fitted maximal effect.

SMILES	FLuc inh	NPR1 antag	3T3 cytotox	SNCA viab count	SNCA expr inh	HEK cytotox
Cn1cc(CN2CCOC[C@H]2c2ncc(-c3ccc(S(C)(=O)=O)cc3)[nH]2)c2ccccc21	i	-3%	35µM*	u	u	20µM*
CN(Cc1cccc(-n2cccn2)c1)Cc1nc(-c2cccs2)no1	i	-8%	-24%	0%	u	79µM*
O=C(NCCN1CCCCC1)c1ccc(-c2ccc(N3CCCCC3)nc2)cc1	u	-3%	20µM*	u	41%	u
Cc1cccc(C(=O)N2CCCC(c3noc(COc4ccccc4F)n3)C2)c1 (stereo unspecified)	i	-24%	u	-19%	22%	u
COC[C@H]1C[C@H]2C[C@H](OC(=O)Nc3cccc(Cl)c3)[C@@H](NC(=O)Nc3cccc(Cl)c3)[C@@]2(O)CO1	x	x	u	6%[12.5 µM]	-21%[17 µM]	u
COc1ccc(CN[C@@H]2C=C[C@@H](c3c(C)nn(-c4cccc(Br)c4)c3C)C2)cc1	i	-21%	u	u	14%	u
COc1ccc(NC(=O)Nc2cccn3nc(C(C)C)nc23)cc1	45µM*	-12%	u	3%	34%	u
CCn1c2c(c(=O)n1Cc1ccccc1)CCN(C(=O)C1CCCO1)C2 (stereo unspecified)	i	0%[70.6 µM]	u	9%[87.6 µM]	28%[87.6 µM]	i
CC(C)CCN1CCC2(CC1)C(=NC1CCCC1)NC(=O)N2c1cc(F)cc(F)c1	x	x	-11%	-3%	-22%	4%
O=C1c2c(nc(COc3cccc(F)c3)n2Cc2ccccc2)NCCN1CC1CC1	i	-3%[70.6 µM]	89µM*	-18%[87.6 µM]	u	100µM*
O=C(C1CCN(c2nccc(Nc3ccccc3Cl)n2)CC1)N1CCOCC1	x	x	-40%	7%[12.5 µM]	37%	u
CN(Cc1ccco1)C(=O)c1ccc(-c2ccc(N3CCCCCC3)nc2)cc1	u	u	u	-7%	31%	40µM*
COCc1nc(CCNC(=O)c2cnn3c(C)c(Cc4ccccc4Cl)c(C)nc23)no1	i	0%	u	-8%[12.5 µM]	u	u
COc1ccc(CN(C(=O)c2ccco2)c2ccc(CC(=O)NCc3ccc(F)cc3)cc2)cc1	i	-17%	20µM*	-27%	u	u
O=C(c1ccc2c(c1)OCO2)N1CCCC2(C1)Nc1cccnc1NC2=NC1CCCC1 (stereo unspecified)	i	-1%	-13%	-24%	13%	-26%
CN(Cc1ccccc1)c1ccc2cc(S(=O)(=O)N3CCCCC3)ccc2n1	x	x	x	3%	25µM*	x
O=C(c1cnc2c(c1)N(C(=O)CCc1ccccc1)CCC2)N1CCN(Cc2ccccc2)CC1	i	-1%	-13%	7%	5%	u
COc1cccc(-c2ccc(C(=O)N3CCC(N[S+](=O)([O-])c4ccc(C)cc4)CC3)cc2)c1	x	x	u	-3%[12.5 µM]	-16%	11µM*
O=C(c1c(F)cccc1F)N1CCC(n2cc(-c3nc(-c4ccccc4)no3)nn2)CC1	i	1.1µM*	u	-4%	35%	u
COc1ccc(-c2cc3[nH]ccc3c(C(=O)NCc3c(C)cc(C)[nH]c3=O)n2)cc1	u	u	u	-23%[87.6 µM]	27%[87.6 µM]	u
O=C(O)CO[C@@H]1COCC[C@H]1NC(=O)C1(CO)CC1	i	-8%	-27%	-2%	9%	-3%
COCCNc1ncc(-c2cccc(F)c2)c2c1OCC2	79µM*	-1%[70.6 µM]	u	-4%[87.6 µM]	124%[87.6 µM]	u
COc1ccc(CCNC(=O)c2noc(-c3ccccc3F)n2)cc1OC	i	u	u	-2%	3%	32µM*
CCN(Cc1ccc(C)o1)C(=O)c1ccc2nc(-c3ccc(F)cc3)cn2c1	40µM*	-15%	u	-2%	21%	u
CC(C)NC(=O)CCC[C@@H]1[C@H]2CCCN3CCC[C@@H](CN1C)[C@@H]23	i	3%	i	-3%	-3%	9%
SMILES	FLuc inh	NPR1 antag	3T3 cytotox	SNCA viab count	SNCA expr inh	HEK cytotox
COc1ccc(CN2CCOc3nc(-c4cccc(C#N)c4)ncc3C2=O)cc1	i	-26%[70.6 µM]	u	-4%[87.6 µM]	17%[87.6 µM]	100µM*
CCc1ccc(CN2CCC3(Cc4ccccc4CNC3=O)C2)cc1 (stereo unspecified)	x	x	u	-15%	3%	u
O=C(NCCc1nc(-c2cccnc2)n[nH]1)C1NCCc2[nH]cnc21 (stereo unspecified)	i	0%	-1%	-14%	-24%	u
Cc1ccc(Nc2ccnc(N3CCC(C(=O)NCc4cccs4)CC3)n2)cc1	x	x	22µM*	-4%[12.5 µM]	42%	18µM*
CNC(=O)c1cccc(-c2cnc3[nH]cc(CC(=O)N(C)C)c3c2)c1	u	5%[70.6 µM]	u	-3%[87.6 µM]	52%[87.6 µM]	u
Cc1cc(C)cc(NS(=O)(=O)c2ccc3[nH]cc(C(=O)NCc4ccco4)c(=O)c3c2)c1	x	x	x	-20%	-25%	x
Cc1cccc(OCCc2noc(C3CN(C(=O)c4cnccc4C)C3)n2)c1	i	3%	-24%	-13%	2%	u
Cc1cc(Cn2cc3c4c(cccc42)[C@H](CC(C)C)N[C@H](C(=O)NC(C)C)C3)no1	i	-5%[70.6 µM]	50µM*	-18%[87.6 µM]	u	45µM*
CC(C)CC(=O)N1CCC2(CC1)CC(N(Cc1ccc(F)cc1)C1CC1)CCO2 (stereo unspecified)	i	4%	u	2%	2%	u
CC(Oc1ccccc1)C(=O)N1CCCN(c2cc(-c3ccc(Cl)cc3)[nH]n2)CC1 (stereo unspecified)	i	u	u	-18%	2%	40µM*
CCNC(=O)N1CCOc2ccc(CCC(=O)NC3CCS(=O)(=O)C3)cc2C1 (stereo unspecified)	i	3%	i	-6%[12.5 µM]	2%	0%
Cc1ccc(C(=O)N2CCCC3(C2)Nc2cccnc2NC3=NC2CCCC2)cc1F (stereo unspecified)	i	3%	u	-19%	-6%	71µM*
Cc1c(Cl)c(C(=O)N[C@H]2[C@@H]3CCO[C@@H]3[C@@H]2C2CCCC2)nn1C	i	-1%	-20%	-6%	10%	-20%
CC(C)Oc1cccc(-c2ccc(C(=O)N(C)C)cc2)c1	u	-2%	u	-14%	11%	35µM*
N#Cc1cccnc1-c1ccc(C(=O)N2CCC(N[S+](=O)([O-])c3cccc(C(F)(F)F)c3)CC2)cc1	x	x	u	4%[12.5 µM]	-14%	u

From PubChem
